Screens (PubChem)
Rows were chosen to be rich in hits. Some 1.2% of all compounds tested hit in one or more screens of this group.
TcdB GH inh: blocks C. difficile toxin B glycohydrolase activity. P18177. AID 652162. TcdB glycohydrolase enzymatic assay, plate reader. actives 0.24% (n = 350,000). inhibition, % at 9.99 µM; in the data active = inhibition above about 10%
Target sequence (P18177 whole entry, looked up): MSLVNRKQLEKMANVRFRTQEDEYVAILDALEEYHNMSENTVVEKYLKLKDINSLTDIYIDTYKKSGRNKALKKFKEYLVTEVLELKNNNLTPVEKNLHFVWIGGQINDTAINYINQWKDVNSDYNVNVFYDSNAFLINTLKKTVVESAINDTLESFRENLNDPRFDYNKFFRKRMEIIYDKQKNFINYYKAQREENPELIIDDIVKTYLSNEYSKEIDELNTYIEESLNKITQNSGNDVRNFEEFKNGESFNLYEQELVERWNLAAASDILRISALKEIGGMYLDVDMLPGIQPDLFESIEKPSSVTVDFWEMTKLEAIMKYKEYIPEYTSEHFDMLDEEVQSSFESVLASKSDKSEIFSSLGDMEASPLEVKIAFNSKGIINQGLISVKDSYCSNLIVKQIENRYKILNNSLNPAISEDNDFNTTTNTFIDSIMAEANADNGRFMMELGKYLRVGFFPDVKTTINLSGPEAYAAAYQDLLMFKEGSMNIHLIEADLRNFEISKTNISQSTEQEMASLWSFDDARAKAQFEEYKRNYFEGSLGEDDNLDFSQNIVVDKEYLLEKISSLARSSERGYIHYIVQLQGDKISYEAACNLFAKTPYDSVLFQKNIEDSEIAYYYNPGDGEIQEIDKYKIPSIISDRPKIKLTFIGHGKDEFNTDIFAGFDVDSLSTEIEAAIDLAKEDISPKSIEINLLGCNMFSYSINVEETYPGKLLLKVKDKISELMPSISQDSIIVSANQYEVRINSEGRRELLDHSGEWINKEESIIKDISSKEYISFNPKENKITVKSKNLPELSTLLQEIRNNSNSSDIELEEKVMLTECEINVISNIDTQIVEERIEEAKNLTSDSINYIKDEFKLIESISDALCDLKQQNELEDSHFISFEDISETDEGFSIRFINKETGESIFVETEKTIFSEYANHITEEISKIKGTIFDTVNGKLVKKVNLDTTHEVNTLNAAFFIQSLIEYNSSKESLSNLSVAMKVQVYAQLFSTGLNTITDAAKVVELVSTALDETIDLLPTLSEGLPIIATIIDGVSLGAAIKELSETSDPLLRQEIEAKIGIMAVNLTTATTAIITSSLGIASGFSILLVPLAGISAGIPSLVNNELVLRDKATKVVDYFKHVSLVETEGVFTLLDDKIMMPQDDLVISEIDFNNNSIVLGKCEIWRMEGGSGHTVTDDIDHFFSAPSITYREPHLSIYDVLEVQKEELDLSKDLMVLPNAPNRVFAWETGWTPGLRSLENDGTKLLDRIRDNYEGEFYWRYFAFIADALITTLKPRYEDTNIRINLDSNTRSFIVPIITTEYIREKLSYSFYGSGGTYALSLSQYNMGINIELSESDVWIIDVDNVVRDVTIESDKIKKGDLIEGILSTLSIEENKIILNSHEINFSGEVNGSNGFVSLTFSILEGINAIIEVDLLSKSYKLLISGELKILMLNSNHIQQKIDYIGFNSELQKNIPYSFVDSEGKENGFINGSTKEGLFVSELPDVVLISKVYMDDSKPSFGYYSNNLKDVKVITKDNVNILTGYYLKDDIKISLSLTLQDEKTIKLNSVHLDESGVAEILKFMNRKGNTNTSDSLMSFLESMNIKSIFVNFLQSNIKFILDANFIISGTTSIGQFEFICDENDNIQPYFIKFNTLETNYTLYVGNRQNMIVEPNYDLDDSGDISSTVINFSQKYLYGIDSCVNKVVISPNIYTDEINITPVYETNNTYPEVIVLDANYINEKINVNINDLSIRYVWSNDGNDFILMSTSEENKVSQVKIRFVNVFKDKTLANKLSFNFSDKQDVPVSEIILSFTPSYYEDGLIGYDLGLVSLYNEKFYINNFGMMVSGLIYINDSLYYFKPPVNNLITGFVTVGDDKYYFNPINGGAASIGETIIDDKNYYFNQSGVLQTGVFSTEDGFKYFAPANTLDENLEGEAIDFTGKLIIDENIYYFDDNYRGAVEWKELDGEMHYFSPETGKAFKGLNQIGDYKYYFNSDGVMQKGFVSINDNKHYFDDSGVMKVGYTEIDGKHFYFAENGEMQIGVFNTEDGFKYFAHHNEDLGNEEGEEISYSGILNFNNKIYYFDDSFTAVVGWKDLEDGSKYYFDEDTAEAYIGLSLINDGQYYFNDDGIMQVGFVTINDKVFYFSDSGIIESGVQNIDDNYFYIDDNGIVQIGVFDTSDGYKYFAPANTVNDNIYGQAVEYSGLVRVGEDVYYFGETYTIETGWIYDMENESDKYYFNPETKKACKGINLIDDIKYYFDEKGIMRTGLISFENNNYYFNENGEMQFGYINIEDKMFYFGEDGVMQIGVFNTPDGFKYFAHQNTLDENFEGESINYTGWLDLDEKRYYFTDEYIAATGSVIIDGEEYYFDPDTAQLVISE
Sa RN4220 lethal: kills Staphylococcus aureus RN4220; inhibition, % (no concentration beside the values); actives 0.33% (n = 330,000); S. aureus RN4220 growth, OD600, 16 h; in the data active = inhibition above about 85%;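 also: plate controls were untreated cells for no effect and reference antibiotic for full effect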
PfHsp40 yeast: compounds rescuing yeast from Plasmodium falciparum HSP40 toxicity | growth rescue, % at 12.5 µM | AID 504582 | actives 0.68% (n = 340,000) | S. cerevisiae expressing PfHsp40, growth rescue, ATP luminescence; in the data active = growth rescue above about 28%, passing the limit was not always enough;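 also: yeast W303a lacking pdr1 and pdr3 grown in galactose medium; growth measured after three days at 30 °C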
ugtP null kill: growth inhibition of S. aureus ugtP deletion strain; S. aureus RN4220 ugtP deletion, OD600 growth, 16 h; growth inhibition, % (concentration not given with the values); actives 0.54% (n = 330,000); AID 1259309; in the data active = growth inhibition above about 68%;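 also: plate controls were untreated wells for no effect and antibiotic for full effect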
PrP UTR inh: inhibition of PrP 5' UTR reporter expression. cell-based PrP 5' UTR mRNA reporter, plate reader. inhibition, % (no concentration beside the values). actives 0.35% (n = 340,000); in the data active = inhibition above about 52%; also: 0 = median of the neutral control wells
Starred values were filed as active, the others as inactive; x = no result given.

SMILES	TcdB GH inh	Sa RN4220 lethal	PfHsp40 yeast	ugtP null kill	PrP UTR inh
CCn1nc([N+](=O)[O-])c(C(C#N)c2nc3cc(C(F)(F)F)ccc3s2)c(Cl)c1=O (stereo not drawn)	x	99.1*	3.4	91.5*	-32.0
CCSc1nnc(NC(=O)c2cccc(S(=O)(=O)N(C)c3ccccc3)c2)s1	x	24.2	29.8*	0.9	-16.3
COc1ccc(-c2nnc(NC(=O)c3ccc(S(=O)(=O)N(C)CC4CCCO4)cc3)o2)c(OC)c1 (stereo not drawn)	0.0	-6.9	3.7	100.5*	-21.6
CC(C)CCOc1cccc(OCC(=O)Nc2ccncc2)c1	1.3	3.3	105.0*	0.1	-10.8
C[C@@H]1CN([C@H](C)CO)C(=O)Cc2cc(NC(=O)C3CCCCC3)ccc2O[C@H]1CN(C)C(=O)Nc1ccccc1	0.6	x	x	x	x
CC(=O)Nc1cccc(Oc2nc(-c3ccccn3)nc3ccccc23)c1	1.3	x	-1.2	x	-47.5
N#C/C(=C\c1ccc2c(c1)OCO2)C(=O)NCc1ccco1	-0.2	0.9	53.5*	-0.2	-23.2
Cc1noc(C)c1NC(=O)N[C@H]1CC[C@H](CCNC(=O)C2CC2)O[C@@H]1CO	-0.9	x	x	x	x
Cc1ccc2[nH]c(-c3cccc(F)c3)cc(=O)c2c1	0.9	5.6	-1.7	-5.1	60.0*
C[C@H](CO)N1C[C@H](C)[C@H](CN(C)S(C)(=O)=O)OCCCC[C@H](C)Oc2ccc(NS(=O)(=O)c3cn(C)cn3)cc2C1=O	0.0	x	x	x	x
COc1cc([N+](=O)[O-])cc(/C=N/NC(=O)c2cc(C)nc3ccccc23)c1O	0.4	x	32.1*	x	-4.5
CC1c2cccc(O)c2C(=O)C2C(=O)C3(O)C(=O)C(C(N)=O)C(=O)C(N(C)C)C3C(O)C21 (stereo not drawn)	x	92.8*	x	99.4*	x
O=C(COC(=O)c1ccc2c(c1Cl)C(=O)c1ccccc1C2=O)NC1CCCCC1	0.3	3.7	1.7	-4.1	-8.9
C[C@]12CCC3c4ccc(O)cc4CCC3C1CC(O)C2O (stereo partly drawn)	x	6.4	x	-3.6	x
O=C(OCC(=O)N1CCCc2ccccc21)c1ccc(C(F)(F)F)cc1	10.6*	4.7	-1.7	11.3	-16.0
O=C(CC(=O)c1ccccc1O)c1cccc(F)c1	x	78.7	1.0	95.7*	-13.7
Cc1ccc2[nH]c(=O)c(CN(C(=O)c3cccc([N+](=O)[O-])c3)C(C)C)cc2c1	0.9	0.8	0.1	9.3	-12.3
CCOc1cc(/C=N/NC(N)=S)cc(Br)c1OCc1ccccc1C	x	x	83.1*	x	-36.5
CN(C)C(=O)C[C@@H]1CC[C@@H]2[C@@H](COc3ccc(NS(=O)(=O)c4cccc(F)c4)cc3C(=O)N2C)O1	-1.0	x	x	x	x
CSC(=S)N/N=C/c1ccccc1	0.4	x	257.1*	x	-13.9
CC(=NN1CCN(Cc2cccc3ccccc23)CC1)c1ccco1	x	3.5	x	13.3	x
O=C(CSc1cccc[n+]1[O-])c1cc(Cl)ccc1Cl	-4.1	7.7	80.2*	11.1	-45.1
O=C(O)c1ccc(CSc2ncnc3c2cnn3Cc2ccccc2)cc1	0.4	9.8	4.7	8.8	-12.7
C[C@@H]1CN([C@@H](C)CO)C(=O)c2cc(-c3cccc(F)c3)cnc2O[C@@H]1CN(C)C(=O)c1cnccn1	-1.8	x	x	x	x
Cc1ccc(Nc2c(-c3ccccc3O)nc3cnccn23)cc1	1.5	12.7	57.8*	1.2	-8.9
SMILES	TcdB GH inh	Sa RN4220 lethal	PfHsp40 yeast	ugtP null kill	PrP UTR inh
CC1=C[C@H]2OC(=O)[C@@H](C)[C@H]2C[C@@H]2[C@H]1C[C@@H](O)[C@@]2(C)O	0.6	x	39.2*	x	-21.4
O=C(Nc1ccc(Br)c(C(F)(F)F)c1)c1ccc(C(F)(F)F)cc1	8.0	100.5*	x	99.0*	x
Cc1onc(-c2ccccc2)c1C(=O)NC(=S)NNC(=O)c1ccco1	2.4	28.2	50.4*	8.4	-0.2
COC(=O)CC1=C(C(=O)OC)C2(C(=O)N(C)c3ccccc32)C(C#N)=C(N)O1 (stereo not drawn)	x	98.1*	0.2	98.2*	-28.3
Cc1noc(C)c1NC(=O)N1C[C@H](O)COC[C@H]2O[C@H](CC(=O)NCC3CCCCC3)CC[C@@H]21	-0.2	x	x	x	x
COc1ccc(CNC(=S)NCc2ccc(OC(C)C)cc2)cc1	1.0	-3.0	0.4	-7.9	-24.5
CN1CCN(NC(=O)Nc2cc(Cl)cc(Cl)c2)CC1	1.6	100.3*	-0.5	96.7*	-14.5
Cc1nn(-c2ccccc2)c2c1C(c1ccc(O)c(O)c1)N1C(=N2)C(Nc2ccccc2)=Nc2ccccc21 (stereo not drawn)	x	11.8	0.0	55.4	-11.2
COc1cc2nc(N3CCNCC3)nc(N)c2cc1OC	x	7.8	185.8*	9.7	-21.4
CCCOc1cccc(-c2nn(-c3ccccc3)cc2/C=C(\C#N)C(=O)NCCCn2ccnc2)c1	0.9	7.8	45.2*	19.5	-27.3
C[C@@H]1CN([C@H](C)CO)C(=O)Cc2cc(NC(=O)CCCCCC(=O)Nc3ccccc3N)ccc2O[C@H]1CN(C)C(=O)Nc1ccc2c(c1)OCO2	-0.8	x	x	x	x
CC1=C(C(=O)O)N2C(=O)C(NC(=O)c3nn(C)cc3[N+](=O)[O-])C2SC1 (stereo not drawn)	0.0	11.4	18.8	12.1	-28.0
CCC12CN3CCN(CC(C3)C1=NNC(=O)c1ccncc1)C2	x	-0.6	x	-0.6	x
Cc1ccc(S(=O)(=O)N[C@@H]2C=C[C@H](CC(=O)NCCCN(C)C)O[C@H]2CO)cc1	-1.1	x	x	x	x
NC(N)=NN=Cc1ccc(OCc2ccc(Cl)cc2Cl)cc1	x	100.5*	x	100.6*	x
COc1ccc(Nc2c(-c3ccc(C)cc3)nc3cnccn23)cc1	1.6	2.7	-1.4	-0.1	-17.6
C[C@@H]1CCCCO[C@@H](CN(C)C(=O)NC2CCCCC2)[C@H](C)CN([C@H](C)CO)C(=O)c2cc(NS(=O)(=O)c3cccs3)ccc2O1	0.3	x	x	x	x
O=C(CCCC(=O)Nc1cccc(Br)c1)NN=Cc1cc([N+](=O)[O-])ccc1O	x	88.4*	x	79.1	x
Cc1cccc(N2CCc3c2nc2ccc(Br)cc2c3N)c1	0.9	99.0*	1.5	99.6*	-27.8
CCOc1cc(S(=O)(=O)NC2CC(C)(C)NC(C)(C)C2)ccc1Cl	1.0	-0.1	123.4*	5.6	3.6
Cc1ccnc(NC(c2ccsc2)c2ccc3ccc(C)nc3c2O)c1 (stereo not drawn)	0.2	13.6	249.6*	16.6	-23.6
CN1C=CC(=CC=C2C=CC(=O)C=C2)C=C1	27.2*	0.4	-0.6	6.0	-20.8
CN(C)C(=O)C[C@@H]1CC[C@@H]2[C@@H](COc3ccc(NC(=O)c4ccc(F)c(F)c4)cc3C(=O)N2C)O1	0.1	x	x	x	x
CCOC(=O)c1cc2ccc3ccccc3c2oc1=O	-3.0	0.9	6.6	10.2	-22.0
